Experimental data from the supplement of paper PMC9262897, “Low-cost anti-mycobacterial drug discovery using engineered E. coli” (Nature Communications, 2022).
Where a name gives a salt, the structure may show the parent alone. ± gives the standard deviation of the averaged measurements.

Columns and labels:
Test in all cases: growth (OD600 after 10 h); higher = more growth (less inhibition)
[1] = system: E. coli TESEC Alr+ wild-type control; conditions: compound 0.1 mM; raw OD600 reference: median of DMSO wells 0.241, cell-free background 0.041
Protocol: (§1)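 TESEC Mtb Alr E. coli, or the Alr+ wild-type control, in 384-well plates with Prestwick library compounds at 0.1 mM and 1% DMSO, across arabinose induction levels of 1E3 to 1E7 nM. Growth is read as OD600 after 10 h at 37 °C in triplicate biological replicates.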

E. coli TESEC Mtb Alr [2] = conditions: compound 0.1 mM
Protocol: as §1

E. coli TESEC Mtb Asd = conditions: compound 0.1 mM
Protocol: (§2)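 TESEC E. coli strains in which the native enzyme is deleted and replaced by arabinose-inducible Mtb Asd, DapB, CysH or TrpD, each grown in its selective medium. Strains were screened against the Prestwick library at 0.1 mM and 1% DMSO in 384-well format at low and high arabinose induction. Growth is read as OD600 after 10 h in triplicate.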

E. coli TESEC Mtb DapB = conditions: compound 0.1 mM
Protocol: as §2

[3] = system: E. coli TESEC Alr+ wild-type control; conditions: compound 0.1 mM; raw OD600 reference: median of DMSO wells 0.49, cell-free background 0.052
Protocol: (§3)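 TESEC Mtb Alr E. coli (ΔaraC ΔtolC ΔentC Δalr ΔdadX, arabinose-inducible Mtb Alr) or the Alr+ wild-type control strain, grown in defined M9-fructose medium without D-alanine in 96-well plates with Prestwick library compounds at 0.1 mM and 1% DMSO. Low Alr induction is 0.1 µM arabinose and high induction is 10 mM arabinose.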

E. coli TESEC Mtb Alr [4] = conditions: compound 0.1 mM; remark: listed apart in the source
Protocol: as §3

[5] = arabinose 1000 nM, raw OD600 reference: median of DMSO wells 0.294, cell-free background 0.041
[6] = arabinose 10000 nM, raw OD600 reference: median of DMSO wells 0.264, cell-free background 0.041
[7] = arabinose 100000 nM, raw OD600 reference: median of DMSO wells 0.201, cell-free background 0.041
[8] = arabinose 1000000 nM, raw OD600 reference: median of DMSO wells 0.193, cell-free background 0.041
[9] = arabinose 10000000 nM, raw OD600 reference: median of DMSO wells 0.146, cell-free background 0.041
[10] = arabinose induction (level): High, raw OD600 reference: median of DMSO wells 0.331, cell-free background 0.041
[11] = arabinose induction (level): Low, raw OD600 reference: median of DMSO wells 0.417, cell-free background 0.041
[12] = arabinose induction (level): High, raw OD600 reference: median of DMSO wells […], cell-free background 0.041
[13] = arabinose induction (level): Low, raw OD600 reference: median of DMSO wells 0.227, cell-free background 0.041
[14] = arabinose 100 nM, raw OD600 reference: median of DMSO wells 0.413, cell-free background 0.052
[15] = arabinose 10000000 nM, raw OD600 reference: median of DMSO wells […], cell-free background 0.052

SMILES | growth [1] | growth (E. coli TESEC Mtb Alr [2]; [5]) | growth (E. coli TESEC Mtb Alr [2]; [6]) | growth (E. coli TESEC Mtb Alr [2]; [7]) | growth (E. coli TESEC Mtb Alr [2]; [8]) | growth (E. coli TESEC Mtb Alr [2]; [9]) | growth (E. coli TESEC Mtb Asd; [10]) | growth (E. coli TESEC Mtb Asd; [11]) | growth (E. coli TESEC Mtb DapB; [12]) | growth (E. coli TESEC Mtb DapB; [13]) | growth [3] | growth (E. coli TESEC Mtb Alr [4]; [14]) | growth (E. coli TESEC Mtb Alr [4]; [15])
CCc1cc(C(N)=S)ccn1 [Ethionamide] | 0.243 ± 0.0035 | 0.294 ± 0.0077 | 0.262 ± 0.005 | 0.236 ± 0.036 | 0.184 ± 0.0033 | 0.144 ± 0.0028 | 0.299 ± 0.05 | 0.324 ± 0.1 | 0.206 ± 0.011 | 0.217 ± 0.027 | 0.583 ± 0.11 | 0.406 ± 0.0087 | 0.334 ± 0.02
NC(CO)C(=O)NNCc1ccc(O)c(O)c1O (configuration not stated) [Benserazide hydrochloride] | 0.0616 ± 0.0013 | 0.246 ± 0.0069 | 0.224 ± 0.0028 | 0.205 ± 0.033 | 0.0994 ± 0.0023 | 0.124 ± 0.0056 | 0.186 ± 0.018 | 0.186 ± 0.0073 | 0.185 ± 0.023 | 0.227 ± 0.024 | 0.465 ± 0.036 | 0.337 ± 0.069 | 0.148 ± 0.03
CCN(CC)CCCC(C)Nc1c2ccc(Cl)cc2nc2ccc(OC)cc12 (configuration not stated) [Quinacrine dihydrochloride hydrate] | 0.0702 ± 0.00072 | 0.0775 ± 0.016 | 0.0444 ± 0.00085 | 0.104 ± 0.0031 | 0.04497 ± 0.00023 | 0.1 ± 0.0037 | 0.0701 ± 0.0057 | 0.0679 ± 0.006 | 0.156 ± 0.022 | 0.0986 ± 0.073 | 0.125 ± 0.049 | 0.421 ± 0.0083 | 0.222 ± 0.025
CN(C)[C@@H]1C(=O)C(C(N)=O)=C(O)[C@@]2(O)C(=O)C3=C(O)c4c(O)ccc(Cl)c4[C@@H](O)[C@H]3C[C@@H]12 [Demeclocycline hydrochloride] | 0.0424 ± 0.00081 | 0.0502 ± 0.0039 | 0.0459 ± 0.0013 | 0.0479 ± 0.0019 | 0.0435 ± 0.00079 | 0.0452 ± 0.0007 | 0.0573 ± 0.0014 | 0.0773 ± 0.029 | 0.0577 ± 0.0035 | 0.0559 ± 0.002 | 0.05087 ± 0.00038 | 0.0561 ± 0.0037 | 0.05407 ± 0.00042
CC(=O)[C@@]12O[C@](C)(c3ccccc3)O[C@@H]1C[C@H]1[C@@H]3CCC4=CC(=O)CC[C@]4(C)[C@H]3CC[C@@]12C [Algestone acetophenide] | 0.232 ± 0.0045 | 0.323 ± 0.053 | 0.265 ± 0.029 | 0.173 ± 0.031 | 0.115 ± 0.0061 | 0.211 ± 0.0087 | 0.231 ± 0.0044 | 0.278 ± 0.038 | 0.15 ± 0.015 | 0.171 ± 0.0092 | 0.381 ± 0.016 | 0.413 ± 0.011 | 0.117 ± 0.013
O=c1[nH]c(=O)n([C@H]2C[C@H](O)[C@@H](CO)O2)cc1F [Floxuridine] | 0.0553 ± 0.00059 | 0.0615 ± 0.0068 | 0.04377 ± 0.00025 | 0.052 ± 0.0014 | 0.0434 ± 0.0004 | 0.05017 ± 0.0005 | 0.088 ± 0.0059 | 0.0873 ± 0.011 | 0.129 ± 0.0019 | 0.165 ± 0.0032 | 0.356 ± 0.0098 | 0.387 ± 0.0052 | 0.0748 ± 0.0061
CC[N+](C)(CC)CCC[n+]1c(-c2ccccc2)c2cc(N)ccc2c2ccc(N)cc21 [Propidium iodide] | 0.0949 ± 0.011 | 0.135 ± 0.023 | 0.116 ± 0.028 | 0.15 ± 0.02 | 0.0816 ± 0.0028 | 0.0888 ± 0.012 | 0.0925 ± 0.0048 | 0.0953 ± 0.0048 | 0.137 ± 0.027 | 0.111 ± 0.021 | 0.0675 ± 0.0008 | 0.221 ± 0.13 | 0.0665 ± 0.0008
NC(Cc1cc(I)c(Oc2cc(I)c(O)c(I)c2)c(I)c1)C(=O)O (configuration not stated) [Thyroxine (L)] | 0.169 ± 0.0037 | 0.2363 ± 0.0021 | 0.284 ± 0.006 | 0.196 ± 0.021 | 0.154 ± 0.0089 | 0.185 ± 0.0093 | 0.354 ± 0.0042 | 0.292 ± 0.042 | 0.206 ± 0.008 | 0.243 ± 0.013 | 0.469 ± 0.018 | 0.369 ± 0.034 | 0.359 ± 0.019
CCCCCCCN(CC)CCCC(O)c1ccc(NS(C)(=O)=O)cc1 (configuration not stated) [Ibutilide fumarate] | 0.219 ± 0.041 | 0.298 ± 0.013 | 0.268 ± 0.01 | 0.183 ± 0.02 | 0.158 ± 0.0044 | 0.137 ± 0.001 | 0.271 ± 0.022 | 0.44 ± 0.022 | 0.197 ± 0.027 | 0.243 ± 0.019 | 0.55 ± 0.095 | 0.408 ± 0.0059 | 0.313 ± 0.016
CC(C(=O)O)c1cccc(C(=O)c2ccccc2)c1 (configuration not stated) [Ketoprofen] | 0.227 ± 0.0059 | 0.249 ± 0.014 | 0.271 ± 0.012 | 0.172 ± 0.012 | 0.191 ± 0.0088 | 0.145 ± 0.0059 | 0.247 ± 0.013 | 0.335 ± 0.038 | 0.184 ± 0.018 | 0.248 ± 0.058 | 0.533 ± 0.084 | 0.428 ± 0.018 | 0.36 ± 0.005
C=C1/C(=C\C=C2/CCC[C@]3(C)[C@@H]([C@H](C)CCCC(C)C)CC[C@@H]23)C[C@@H](O)C[C@@H]1O [Alfacalcidol] | 0.0884 ± 0.006 | 0.0977 ± 0.004 | 0.051 ± 0.0012 | 0.143 ± 0.018 | 0.065 ± 0.0018 | 0.121 ± 0.002 | 0.219 ± 0.033 | 0.301 ± 0.066 | 0.234 ± 0.012 | 0.226 ± 0.018 | 0.146 ± 0.0019 | 0.4206 ± 0.0018 | 0.149 ± 0.023
CN1CCCN=C1/C=C/c1cccc(O)c1 [Oxantel pamoate] | 0.216 ± 0.016 | 0.303 ± 0.013 | 0.236 ± 0.0088 | 0.226 ± 0.039 | 0.141 ± 0.0019 | 0.189 ± 0.0049 | 0.282 ± 0.051 | 0.258 ± 0.009 | 0.1953 ± 0.0019 | 0.218 ± 0.019 | 0.496 ± 0.038 | 0.405 ± 0.011 | 0.326 ± 0.013
CC(=O)OC[C@H]1O[C@@H]([S-])[C@H](OC(C)=O)[C@@H](OC(C)=O)[C@@H]1OC(C)=O.CCP(CC)CC.[Au+] [Auranofin] | 0.0481 ± 0.0033 | 0.04847 ± 0.00021 | 0.0451 ± 0.00026 | 0.0634 ± 0.012 | 0.0436 ± 0.00056 | 0.0467 ± 0.00053 | 0.0525 ± 0.0026 | 0.0514 ± 0.0016 | 0.0674 ± 0.019 | 0.111 ± 0.019 | 0.059 ± 0.00026 | 0.0775 ± 0.008 | 0.056 ± 0.00069
CC1(C)O[C@@H]2C[C@H]3[C@@H]4CCC5=CC(=O)CC[C@]5(C)[C@@]4(F)[C@@H](O)C[C@]3(C)[C@]2(C(=O)CCl)O1 [Halcinonide] | 0.215 ± 0.022 | 0.283 ± 0.011 | 0.2593 ± 0.0019 | 0.181 ± 0.027 | 0.123 ± 0.0028 | 0.152 ± 0.014 | 0.258 ± 0.052 | 0.36 ± 0.049 | 0.188 ± 0.003 | 0.22 ± 0.0073 | 0.442 ± 0.032 | 0.413 ± 0.021 | 0.256 ± 0.019
